20 molecules from PubChem BioAssay (NCI) can be followed below.

Assay [1] can be described thus: NCI Yeast Anticancer Drug Screen. Data for the rad50 strain (AID 155).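 Also: 0% = growth of vehicle-only cultures of the same strain.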 The settings on record: S. cerevisiae rad50 strain growth inhibition; at 50.0 µM; active compounds read high. The method, boiled down:
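Growth of the mutant yeast was measured after compound exposure and referenced to vehicle-treated cultures.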

Assay [2] is described as follows: NCI Yeast Anticancer Drug Screen. Data for the mec2-1 strain (AID 157). The settings on record: S. cerevisiae mec2-1 strain, at 50.0 µM, active compounds read high. Put shortly: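 mec2-1 yeast strain, carrying an alteration in DNA damage repair or cell cycle control, was exposed to compounds; growth inhibition was measured relative to vehicle-treated controls.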
The nature of assay [3]: NCI Yeast Anticancer Drug Screen. Data for the sgs1 mgt1 strain (AID 161).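 Also: 0% = growth of cultures given vehicle only.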 The settings on record: S. cerevisiae sgs1 mgt1 strain, at 50.0 µM, active compounds read high. The method, boiled down:
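Yeast cells carrying a defined DNA-repair defect were exposed to test compounds. Growth inhibition was measured relative to vehicle-treated controls.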

Assay [4] in a line: NCI Yeast Anticancer Drug Screen. Data for the cln2 rad14 strain (AID 165).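 Also: 0% = growth equal to vehicle treated cultures.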 To be noted: S. cerevisiae cln2 rad14 strain, at 50.0 µM, active compounds read high. The method, boiled down: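 Yeast carrying cln2 and rad14 alterations (cell cycle control and DNA damage repair) were exposed to compounds. Growth inhibition was measured against vehicle-treated controls.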
Assay [5] in a line: NCI Yeast Anticancer Drug Screen. Data for the bub3 strain (AID 167). The settings on record: S. cerevisiae bub3 mutant strain, at 50.0 µM, active compounds read high. Put shortly:
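Whole-cell yeast assay. The mutant strain was incubated with compounds, and growth inhibition was determined by comparison with vehicle-treated cells.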

Assay [6] can be described thus: NCI Yeast Anticancer Drug Screen. Data for the mlh1 rad18 strain (AID 175). The settings on record: S. cerevisiae mlh1 rad18 strain growth inhibition; at 50.0 µM; active compounds read high. Put shortly: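 Growth inhibition of the yeast strain was measured after compound exposure and expressed relative to vehicle-treated controls. The strain carries defined defects in DNA damage repair.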

This is part of a sample that, as a whole, favours compounds with a hit. Of some 79,000 tested, about 15% had one in any assay. A number with no mark means an inactive call. Calls of active or inactive are those of the source. Rule as the data show it: active = growth inhibition above about 70%; inactive = the rest.

On to `[O-][n+]1onc2c1/C(=N/O)CCC2`, for which the growth inhibition in assay [1] is -17.2%; in assay [2], 4.6%; in assay [3] it was -14.3%; in assay [4] it was -2.3%; in assay [5] it was -4.1%; in assay [6], 11.7%.

Regarding `CC1(CCl)Nc2ccccc2C(=O)N1c1ccc(F)cc1` (stereo not given), the growth inhibition in assay [1] is -7.55%; in assay [2], -21.9%; in assay [3], -0.9%; in assay [4], 1.4%; in assay [5], 14.6%; in assay [6], -3.35%.

On to `CC(=O)c1c(C)cc(C(C)(C)C)cc1C`, for which the growth inhibition in assay [1] was 18.4%; in assay [2], -1.1%; in assay [3], 12.8%; in assay [4], -0.55%; in assay [5], 9.3%; in assay [6], 13.8%.

Turning to `COc1cc(OC)cc(C(=O)NN)c1`, the growth inhibition in assay [1] is 19%; in assay [2], -2.2%; in assay [3], 5.1%; in assay [4], 17.4%; in assay [5] it was 0.5%; in assay [6] it was -18.6%.

Turning to `c1ccc(Cn2ccnc2CSCCSCc2nccn2Cc2ccccc2)cc1`, the growth inhibition in assay [1] was 17.5%; in assay [2] it was 37.2%; in assay [3], -5.8%; in assay [4], 12.9%; in assay [5], -0.65%; in assay [6] it was 29.9%.

On to `O=C(CCN1CCC2CCC(C2)C1)c1ccc(Cl)cc1` (stereo not given), for which the growth inhibition in assay [1] was 17.3%; in assay [2] it was 3.35%; in assay [3] it was 46.5%; in assay [4], -4%; in assay [5] it was 21.3%; in assay [6], -7.3%.

Regarding `CC1(c2cccs2)C(=O)NC(=O)N1C(=O)CCl` (stereo not given), the growth inhibition in assay [1] was 6.8%; in assay [2] it was 4.55%; in assay [3], -6.65%; in assay [4], -2.75%; in assay [5], 9.3%; in assay [6], 5.55%.

As to `CC(C)C12Cc3c(ccc4ccccc34)OC1(C)Oc1ccc3ccccc3c1C2` (stereo not given), the growth inhibition is 18.6% in assay [1]; -17.4% in assay [2]; -13.5% in assay [3]; 20.1% in assay [4]; -6.8% in assay [5]; 7.05% in assay [6].

For `COc1ccc(C2=CCCCc3cc(O)c(OC)cc32)cc1`, the growth inhibition in assay [1] was 93.9% (active); in assay [2], 96.7% (active); in assay [3] it was 97.2% (active); in assay [4], 79.8% (active); in assay [5], 98.1% (active); in assay [6] it was 97.2% (active).

Regarding `CN(CCSCC(N)C(=O)O)CCSCC(N)C(=O)O` (stereo not given), the growth inhibition in assay [1] is 5%; in assay [2] it was 11.2%; in assay [3], 0.7%; in assay [4], 29.4%; in assay [5], -58%; in assay [6], 28.6%.

Turning to `Cc1cc[n+](CC(=O)CCc2ccc(C(=O)C[n+]3ccc(C)cc3)cc2)cc1`, the growth inhibition in assay [1] was 41.1%; in assay [2] it was -1.85%; in assay [3] it was 34.3%; in assay [4], -6.4%; in assay [5], -3.95%; in assay [6], 11.1%.

As for `Cc1c(Br)c(Br)nn1C(C)C(=O)N(C)C` (stereo not given), the growth inhibition in assay [1] is 1.75%; in assay [2], 1.6%; in assay [3] it was -4.55%; in assay [4], -40.8%; in assay [5], -31.8%; in assay [6], 4.45%.

As for `Cc1cc(C)nc(NS(=O)(=O)c2ccc(NC(=O)c3ccc(Cl)c4c(Nc5ccc(S(=O)(=O)Nc6nc(C)cc(C)n6)cc5)c5ccccc5nc34)cc2)n1`, the growth inhibition in assay [1] was 28.1%; in assay [2], 41.3%; in assay [3], 27.8%; in assay [4] it was 34.2%; in assay [5], 27.8%; in assay [6], 30.4%.

As for `Cn1ncc2c(=S)[nH]c(=O)[nH]c21`, the growth inhibition in assay [1] is 3.7%; in assay [2] it was -0.2%; in assay [3] it was -1.1%; in assay [4], -4.95%; in assay [5], 1.05%; in assay [6], -0.1%.

On to `CC(=O)Oc1ccc(O)c(C(=O)O)c1`, for which the growth inhibition is 1.8% in assay [1]; -7.15% in assay [2]; -4.95% in assay [3]; -1.35% in assay [4]; 0.2% in assay [5]; 17.3% in assay [6].

For the molecule `CCc1ccccc1NC(=O)C1=C(C)NC(C)=C(C(=O)Nc2ccccc2CC)C1c1cccc([N+](=O)[O-])c1`, the growth inhibition in assay [1] was -0.95%; in assay [2] it was 52%; in assay [3], 24.2%; in assay [4], 17.9%; in assay [5] it was 36.5%; in assay [6] it was 20.5%.

On to `OC(C1=NNC(C(O)c2ccccc2)=NN1)c1ccccc1` (stereo not given), for which the growth inhibition is -29% in assay [1]; 4.7% in assay [2]; 22% in assay [3]; -20.4% in assay [4]; -2.45% in assay [5]; 5.8% in assay [6].

In the case of `O=C(O)CNC1=NCCN1`, the growth inhibition in assay [1] was -0.8%; in assay [2], 2.5%; in assay [3], -8.4%; in assay [4], -41.4%; in assay [5], -24.1%; in assay [6], -3.2%.

Consider `O=C1C(N=Nc2ccccc2)Sc2nc3ccccc3n21` (stereo not given), for which the growth inhibition in assay [1] was -16.1%; in assay [2], -3.2%; in assay [3], 2.85%; in assay [4], -52%; in assay [5], 4.5%; in assay [6], -9.1%.

For `[O-][N+]1(CC[N+]2([O-])CCCCC2)CCCCC1`, the growth inhibition in assay [1] was -16.8%; in assay [2] it was -4.9%; in assay [3], 1.7%; in assay [4], -37.3%; in assay [5], -0.65%; in assay [6] it was 15.8%.
